Anthrax LF inh2: Bacillus anthracis LF protease inhibitors, primary screen, biochemical, multiplex microsphere, MLPCN library. Lethal factor (Bacillus anthracis), P15917. multiplex microsphere protease cleavage assay. inhibition, % at 10 µM. hit rate 0.12% among 360,000. AID 588501, 2011; further: plate controls were buffer without enzyme for full effect and enzyme alone for no effect
Target sequence (P15917 whole entry, looked up): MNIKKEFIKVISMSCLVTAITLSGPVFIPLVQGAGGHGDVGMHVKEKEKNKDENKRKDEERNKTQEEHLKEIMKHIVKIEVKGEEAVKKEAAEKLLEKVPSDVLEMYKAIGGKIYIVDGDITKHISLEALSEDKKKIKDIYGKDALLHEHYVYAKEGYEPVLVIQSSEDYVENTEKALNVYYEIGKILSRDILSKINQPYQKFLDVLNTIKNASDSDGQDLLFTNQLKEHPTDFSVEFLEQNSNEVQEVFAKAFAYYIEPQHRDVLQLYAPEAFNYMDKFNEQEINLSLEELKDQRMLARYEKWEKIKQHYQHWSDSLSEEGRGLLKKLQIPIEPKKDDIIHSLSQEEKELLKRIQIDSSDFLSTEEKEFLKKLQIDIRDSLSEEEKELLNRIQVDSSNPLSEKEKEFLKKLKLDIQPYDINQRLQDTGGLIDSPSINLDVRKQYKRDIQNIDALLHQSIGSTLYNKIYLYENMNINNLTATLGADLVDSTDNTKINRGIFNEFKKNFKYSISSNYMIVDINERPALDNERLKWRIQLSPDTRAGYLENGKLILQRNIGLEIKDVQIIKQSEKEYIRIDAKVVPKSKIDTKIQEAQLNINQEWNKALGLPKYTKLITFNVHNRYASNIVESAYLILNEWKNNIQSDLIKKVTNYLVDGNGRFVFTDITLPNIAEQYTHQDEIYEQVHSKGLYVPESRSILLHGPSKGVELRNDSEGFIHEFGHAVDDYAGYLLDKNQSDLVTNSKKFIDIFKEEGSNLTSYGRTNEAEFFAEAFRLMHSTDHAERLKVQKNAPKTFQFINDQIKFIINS
Autofluor counter: flagged as autofluorescent in microsphere protease counterscreen. compound autofluorescence counterscreen, microsphere flow cytometry; active compounds read high. hit rate 3.1% among 360,000. fluorescence intensity (concentration not given with the values); in the data active means fluorescence intensity above about 16000; inconclusive means no clear call, values can overlap the other calls
BoNT-A LC inh2: BoNT/A light chain protease inhibitors, primary screen, biochemical, flow cytometry, MLPCN library. multiplex microsphere protease substrate cleavage. inhibition, % at 10 µM. hit rate 0.17% among 360,000. AID 588499, 2011; further: plate controls were buffer without enzyme for full effect and enzyme alone for no effect
BoNT F protease: BoNT/F light chain protease inhibitors, primary screen, biochemical, flow cytometry, MLPCN library; Botulinum neurotoxin type F light chain protease (Clostridium botulinum); Multiplex microsphere protease cleavage assay; inhibition, % at 10 µM; hit rate 0.22% among 360,000; AID 588497, 2011; in the data active means inhibition above about 35%, passing the limit was not always enough; inconclusive means no clear call, values can overlap the other calls; further: plate controls were buffer without enzyme for full effect and enzyme alone for no effect
Numbers without * were called inactive; ? = inconclusive. The list is not random: actives were taken first. Their share in the collection is about 3.5%. Unless noted, no stated cut-off is given here; in the data, active means inhibition above about 30%; inconclusive means no clear call, values can overlap the other calls; inactive means below that.

SMILES	Anthrax LF inh2	Autofluor counter	BoNT-A LC inh2	BoNT F protease
CC1CC(NC(=O)C2(C)CC2(Cl)Cl)CC(C)(C)C1 (configuration not stated)	-15.0	20800*	4.9	6.3
CC(C)CNC(=S)NNC(=O)c1ccco1	-0.9	22008*	0.6	1.1
Cc1cc(NC(=O)CSc2nc3ccccc3s2)no1	4.6	2904	0.1	-0.6
OC(CC1CC12c1ccccc1-c1ncccc12)(c1ccccc1)c1ccccc1 (configuration not stated)	-6.8	5889	0.0	1.8
Cc1ccc(C)c(NC(=S)N2CCC(NC(=O)c3cccc(F)c3)CC2)c1	1.8	6106	-1.2	-1.9
CCOC(=O)C1=C(CSc2nccn2C)NC(=O)NC1c1cc(C)ccc1C (configuration not stated)	2.0	16485*	?	-2.6
CCn1c(SCC(=O)N2CCCC2)nnc1-c1ccco1	-2.6	5507	1.5	4.3
O=C(Cn1c(CC(=O)N2CCCC2)nc2ccccc21)NCc1ccccc1	-0.5	24078*	-1.2	-3.3
O=C(COc1ccccc1)NC1CCN(Cc2ccccc2)CC1	-1.4	17241*	?	-1.3
CCCNC(=O)CS(=O)Cc1nc(-c2ccccc2C)oc1C (configuration not stated)	-6.3	6459	-1.9	-20.6
CCN(CC)S(=O)(=O)c1cccc(NC(=O)COC(=O)c2ccc(Br)o2)c1	1.0	3342	0.2	-3.5
CC1(C)Cc2c(C#N)c(NCCN3CCOCC3)nc(-c3ccco3)c2CO1	-6.1	21315*	2.4	1.2
C=CCn1c(N)c(C(=O)NC2CCCCC2)sc1=S	0.4	23947*	-1.2	-1.5
CC(C)NC(=O)c1cc2cc(Br)ccc2oc1=O	-3.2	3327	0.7	1.2
Cc1cccc(/C(N)=N/OC(=O)Cc2cccs2)c1	-2.5	19950*	1.8	3.8
COc1cccc(NC(=O)Cc2nnc(SCC(=O)NC(C)c3ccccc3)n2C)c1 (configuration not stated)	-4.2	21780*	?	-9.7
C#CCOc1ccc(/C=C2/C(=O)N(c3cccc(C(=O)O)c3)N=C2C)cc1OC	1.5	3037	0.5	35.3*
NC(=S)Nc1cc2ccccc2c2ccccc12	-2.7	19680*	?	-1.2
O=S1(=O)CCC(N2CCOCC2)C1 (configuration not stated)	-3.6	23902*	?	-3.6
COC(=O)C1=C(C)NC(=O)C1(NS(=O)(=O)c1ccc(NC(C)=O)cc1)C(F)(F)F (configuration not stated)	-2.1	19985*	-1.8	-3.9
N#Cc1cnc(SCC(=O)Nc2ccccc2C(F)(F)F)nc1N	4.1	17110*	?	-3.9
O=C1[C@H]2[C@@H](c3ccc(C(F)(F)F)cc3)N[C@]3(CCCN(Cc4ccco4)C3=O)[C@H]2C(=O)N1Cc1ccccc1	-9.4	3306	-0.2	-2.5
O=C(COC(=O)CCC(=O)c1ccc(F)cc1)NCCc1ccccc1	-0.4	4067	0.2	-4.1
O=C(O)Cc1sc(Nc2ccc(F)cc2)nc1-c1cccs1	2.1	3712	6.1	-7.2
COc1ccc(-n2c(/C=C(\C)O)nc(=O)c3c(C)cc(C)nc32)cc1	1.4	22184*	0.7	0.9
SMILES	Anthrax LF inh2	Autofluor counter	BoNT-A LC inh2	BoNT F protease
CCc1ccc(OCCCCCn2ccnc2)cc1	9.8	3045	0.6	?
NC(=O)c1ccccc1N/C=C1\CCCCC1=O	1.4	2380	0.9	-1.9
CC(C)OC(=O)CSc1nnc(-c2cnccn2)n1-c1ccc(Cl)cc1	-4.0	21757*	?	-6.7
Clc1ccccc1-c1nnc(-c2ccccc2Cl)o1	-7.4	9311	0.5	-1.6
COc1ccccc1C(=O)COC(=O)Cc1c[nH]c2ccccc12	5.1	5107	6.5	32.8
Cc1ccc(-c2noc(C3CCCN(C(=O)c4c(F)cccc4F)C3)n2)cc1 (configuration not stated)	-7.2	21313*	1.9	3.9
O=C(CSS(=O)(=O)O)N1CCN(C(=O)c2ccoc2)CC1	1.0	4261	-0.3	-0.2
CCN(CC)c1ccc(C=Nc2ccccc2C)c(O)c1	33.5*	6889	50.8*	19.3

Assay outcomes as filed in PubChem.
